From PubChem BioAssay (NCATS)
Results filed as inconclusive are left out. Where a call stands in place of a potency, no number is given. The source made the active and inactive calls. Calls follow the shape of the dose curve; as a rule, active = well fitted cell-killing curve with a large enough effect; inconclusive = small, poorly fitted or top-dose-only effect, or effect the other way; inactive = no such curve, though single readings can be large or run the other way.
Potency is read from the fitted curve at half-maximal effect.

Test: Quantitative High-Throughput drug screen in 47 multiple myeloma cell lines against the NCATS MIPE library collection: RPMI8226_ATCC cell viability assay (AID 1919871); also: nearly all actives have a fitted effect of over 30% in size
Conditions: RPMI8226 myeloma viability, CellTiter-Glo ATP luminescence, 48 h; series mostly up to 45.8 µM
Source text: PI: Beverly A. Mock Ph.D.
Laboratory of Cancer Biology and Genetics,
Center for Cancer Research, National Cancer Institute,
National Institute of Health, Bethesda, Maryland
Drug resistance and disease progression are common in multiple myeloma (MM) patients, underscoring the need for new therapeutic combinations. […] We hypothesized that effective combinations would reduce MYC expression and enhance p16 activity. […] These preclinical data identify potentially useful drug combinations for evaluation in drug-resistant MM and reveal potential mechanisms of combined drug sensitivity.
Described herein is the primary MIPE qHTS used to cherrypick compounds. Validated compounds were then further tested for potential synergistic activiy.
[1] Peat TJ, Gaikwad SM, Dubois W, Gyabaah-Kessie N, Zhang S, Gorjifard S, Phyo Z, Andres M, Hughitt VK, Simpson RM, Miller MA, Girvin AT, Taylor A, Williams D, D'Antonio N, Zhang Y, Rajagopalan A, Flietner E, Wilson K, Zhang X, Shinn P, Klumpp-Thomas C, McKnight C, Itkin Z, Chen L, Kazandijian D, Zhang J, Michalowski AM, Simmons JK, Keats J, Thomas CJ, Mock BA. Drug combinations identified by high-throughput screening promote cell cycle transition and upregulate Smad pathways in myeloma. Cancer Lett. 2023 Aug 1;568:216284. doi: 10.1016/j.canlet.2023.216284. Epub 2023 Jun 24. PMID: 37356470; PMCID: PMC10408729.
SEQUENCE No. (e.g., 1, 2, 3, etc.); […] (e.g., Cells, Incubation, Reagent, etc.); VALUE and DESCRIPTION.
1; Cells; 5 uL; white, solid bottom 1536-well Greiner assay plate.
2; Compounds; 23 nL; Kalypsis pin tool (Wako USA) equipped with a 1536-well pin head to transfer to the assay plates.
3; Incubation; 48 hours; 37C incubation.
4; Reagent;5uL; CellTiter Glo (Promega).
5; Detector; 425V; Luminescence; Viewlux PerkinElmer.
NOTES (numbers refer to Sequence numbers above)
1. The cell-based screening methods employed in this study were like those previously published. Briefly, the corresponding myeloma cell lines were screened in 1,536-well plates with 500 cells, 5-uL per well for inhibition of cell viability (assessed by measuring ATP levels with CellTiterGlo).
2. NCATS MIPE 4.0 library of approved and investigational drugs were added using the Kalypsis pin tool. Wells treated with DMSO only for 100% viability and media only for 0% viability were used as controls.
3. The assay plates were covered and incubated for 48 hours in a 37C, 5% CO2 incubator with controlled humidity.
4. After 48 hours, CellTilter-GloTM luminescent substrate mix (Promega) reagent was added to the assay plate and plates we incubated for 5 min at room temperature.
5. Signal was measured as median relative luminescence units on a ViewLux (PerkinElmer) multiplate reader.
[1] Heske CM, Davis MI, Baumgart JT, Wilson K, Gormally MV, Chen L, Zhang X, Ceribelli M, Duveau DY, Guha R, Ferrer M, Arnaldez FI, Ji J, Tran HL, Zhang Y, Mendoza A, Helman LJ, Thomas CJ. Matrix Screen Identifies Synergistic Combination of PARP Inhibitors and Nicotinamide Phosphoribosyltransferase (NAMPT) Inhibitors in Ewing Sarcoma. Clin Cancer Res. 2017 Dec 1;23(23):7301-7311. doi: 10.1158/1078-0432.CCR-17-1121. Epub 2017 Sep 12. PMID: 28899971; PMCID: PMC6636827.
With `O=C(O)C1CCCN(CCC=C(c2ccccc2)c2ccccc2)C1` (stereo not given) the Potency was “inactive”. With `CC1CC2C3CCC4=CC(=O)C=C[C@]4(C)[C@@]3(F)[C@@H](O)C[C@]2(C)[C@@]1(O)C(=O)CO` (stereo not given in full) the Potency was 0.0296 µM (active). In the case of `CCCN[C@H]1CCc2nc(N)sc2C1`, the Potency is reported as “inactive”. For `CC(C)(C)C(=O)OCOP(=O)(COCCn1cnc2c(N)ncnc21)OCOC(=O)C(C)(C)C`, the Potency was 18.7 µM (active). In the case of `COCCCOc1cc(C[C@@H](C[C@H](N)[C@@H](O)C[C@H](C(=O)NCC(C)(C)C(N)=O)C(C)C)C(C)C)ccc1OC`, the Potency is reported as “inactive”. With `CCN(CC)CCn1c(=O)c(Cc2ccc(OC)cc2)nc2ccccc21` the Potency was “inactive”. With `NCCCC(O)(P(=O)(O)O)P(=O)(O)O` the Potency was “inactive”. In the case of `CNCC[C@H](Oc1cccc2ccccc12)c1cccs1`, the Potency is reported as 23.5 µM (active). In the case of `COc1ccc2c(c1)c(CC(=O)OCC(=O)O)c(C)n2C(=O)c1ccc(Cl)cc1`, the Potency is reported as “inactive”. For `C#CCN[C@@H]1CCc2ccccc21`, the Potency was 9.35 µM (active). With `O=C(O)c1cc(=O)[nH]c(=O)[nH]1` the Potency was “inactive”. In the case of `OC(Cn1cncn1)(Cn1cncn1)c1ccc(F)cc1F`, the Potency is reported as 5.26 µM (active). For `CNS(=O)(=O)Cc1ccc2[nH]cc(CCN(C)C)c2c1`, the Potency was “inactive”. In the case of `Oc1c(Cl)cc(Cl)c2cccnc12`, the Potency is reported as 18.7 µM (active). With `O[C@@H](CNC[C@H](O)[C@H]1CCc2cc(F)ccc2O1)[C@@H]1CCc2cc(F)ccc2O1` the Potency was 20.9 µM (active). With `COc1cc2c(Nc3ccc(Br)cc3F)ncnc2cc1OCC1CCN(C)CC1` the Potency was 23.5 µM (active). In the case of `COC(c1ccccc1)(c1ccccc1)[C@H](Oc1nc(C)cc(C)n1)C(=O)O`, the Potency is reported as “inactive”. In the case of `CC1=NN(c2ccccc2)C(=O)C1`, the Potency is reported as “inactive”. For `Nc1nc(F)nc2c1ncn2[C@@H]1O[C@H](CO)[C@@H](O)[C@@H]1O`, the Potency was 0.418 µM (active). For `COC(=O)Nc1nc2ccc(Sc3ccccc3)cc2[nH]1`, the Potency was 5.26 µM (active). In the case of `NC(N)=NC(N)=NCCc1ccccc1`, the Potency is reported as 20.9 µM (active). For `NC(=O)c1ccc2[nH]ccc2c1`, the Potency was “inactive”. With `NS(=O)(=O)c1cc2c(cc1Cl)NC(C(Cl)Cl)NS2(=O)=O` (stereo not given) the Potency was “inactive”. With `CCc1c2c(nc3ccc(OC(=O)N4CCC(N5CCCCC5)CC4)cc13)-c1cc3c(c(=O)n1C2)COC(=O)[C@]3(O)CC` the Potency was 0.372 µM (active). In the case of `COc1ccc(-c2ccc3cc(C(=O)O)ccc3c2)cc1C12CC3CC(CC(C3)C1)C2`, the Potency is reported as 0.833 µM (active). With `C[C@@H]1CN(c2c(F)c(N)c3c(=O)c(C(=O)O)cn(C4CC4)c3c2F)C[C@H](C)N1` the Potency was “inactive”. With `N=C(N)c1ccc(OCCCCCOc2ccc(C(=N)N)cc2)cc1` the Potency was 5.9 µM (active). In the case of `COc1cc2nc(N3CCCN(C)CC3)nc(NC3CCN(Cc4ccccc4)CC3)c2cc1OC`, the Potency is reported as 9.35 µM (active). With `COc1c(N2CCNC(C)C2)c(F)cc2c(=O)c(C(=O)O)cn(C3CC3)c12` (stereo not given) the Potency was “inactive”. For `Cc1cc(NS(=O)(=O)c2ccc(N)cc2)no1`, the Potency was “inactive”. In the case of `CCOC(=O)c1ccc(C#Cc2ccc3c(c2)C(C)(C)CCS3)nc1`, the Potency is reported as “inactive”. With `CC(C(=O)O)c1ccc2c(c1)CC(=O)c1ccccc1S2` (stereo not given) the Potency was “inactive”. For `O=S(=O)(O)CCS`, the Potency was “inactive”. In the case of `COc1nc(N)nc2c1ncn2[C@@H]1O[C@H](CO)[C@@H](O)[C@@H]1O`, the Potency is reported as “inactive”. In the case of `CC(=O)Oc1ccccc1C(=O)Nc1ncc([N+](=O)[O-])s1`, the Potency is reported as 19.1 µM (active). In the case of `CN1CCN(c2c(F)cc3c(=O)c(C(=O)O)cn4c3c2OCN4C)CC1`, the Potency is reported as “inactive”. In the case of `Cc1ccc(S(=O)(=O)N[C@@H](Cc2ccccc2)C(=O)CCl)cc1`, the Potency is reported as 20.9 µM (active). In the case of `CC(C)(C)NC(=O)[C@H]1CC[C@H]2[C@@H]3CC[C@H]4NC(=O)C=C[C@]4(C)[C@H]3CC[C@]12C`, the Potency is reported as “inactive”. In the case of `N[C@@H](Cc1ccc(O)c(O)c1)C(=O)O`, the Potency is reported as “inactive”. In the case of `C[C@]12C=CC(=O)C=C1CC[C@@H]1[C@@H]2C(=O)C[C@@]2(C)[C@H]1CC[C@]2(O)C(=O)CO`, the Potency is reported as “inactive”.
